# Screens: PubChem, National Center for Advancing Translational Sciences (NCATS)
# This excerpt belongs to a sample that is enriched for hits.
# DT40 TDP1 no CPT = qHTS for Inhibitors of human tyrosyl-DNA phosphodiesterase 1 (TDP1): qHTS in cells in absence of CPT | AID 686978, 2013 | DT40 Tdp1-/- hTDP1 cells, no CPT, ATP luminescence, 48 h | Potency, µM (titrated, usually from 46.2 µM), inactives show at the top dose activity change, negative = growth inhibition, actives largely listed as inhibitors | 420,000 compounds, 15% hits; note: potency is the fitted concentration of half-maximal effect; nearly all actives have a fitted effect of over 55% in size
#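 DT40 Tdp1-/-;hTDP1 cells, no CPT (DMSO vehicle only), 400 cells/well; compounds pin-transferred; ≥48 hr, 37 °C; CellTiter-Glo 30 min RT dark, luminescence read.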
# HT1080 IDH1KD tx = kills HT-1080 cells with IDH1 knockdown; HT-1080 IDH1 knockdown viability, ATP luminescence, 48 h; Potency, µM (highest dose often 46.1 µM), without a hit: top-dose activity, negative = toxicity, most hits filed as cytotoxic; 360,000 compounds, 2% hits; AID 686971;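 note: potency is the fitted concentration of half-maximal effect; 0% = DMSO wells and -100% = cell-free medium wells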
#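 CellTiter-Glo luminescence after 48 h compound exposure at 37 degrees C of IDH1-knockdown HT-1080 cells in 5% FBS RPMI. %Activity scaled between DMSO wells and cell-free media wells, with curves fitted and assigned curve classes.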
# ALOX12 inh = blocks human arachidonate 12S-lipoxygenase; AID 1671190; 580,000 compounds, 1.1% hits; purified 12hLO, xylenol orange hydroperoxide absorbance; Potency, µM (highest dose often 108 µM), for the others: at the top dose activity change, negative = inhibition, actives largely listed as inhibitors; note: potency is the fitted concentration of half-maximal effect
# Target sequence (P18054 whole entry, looked up): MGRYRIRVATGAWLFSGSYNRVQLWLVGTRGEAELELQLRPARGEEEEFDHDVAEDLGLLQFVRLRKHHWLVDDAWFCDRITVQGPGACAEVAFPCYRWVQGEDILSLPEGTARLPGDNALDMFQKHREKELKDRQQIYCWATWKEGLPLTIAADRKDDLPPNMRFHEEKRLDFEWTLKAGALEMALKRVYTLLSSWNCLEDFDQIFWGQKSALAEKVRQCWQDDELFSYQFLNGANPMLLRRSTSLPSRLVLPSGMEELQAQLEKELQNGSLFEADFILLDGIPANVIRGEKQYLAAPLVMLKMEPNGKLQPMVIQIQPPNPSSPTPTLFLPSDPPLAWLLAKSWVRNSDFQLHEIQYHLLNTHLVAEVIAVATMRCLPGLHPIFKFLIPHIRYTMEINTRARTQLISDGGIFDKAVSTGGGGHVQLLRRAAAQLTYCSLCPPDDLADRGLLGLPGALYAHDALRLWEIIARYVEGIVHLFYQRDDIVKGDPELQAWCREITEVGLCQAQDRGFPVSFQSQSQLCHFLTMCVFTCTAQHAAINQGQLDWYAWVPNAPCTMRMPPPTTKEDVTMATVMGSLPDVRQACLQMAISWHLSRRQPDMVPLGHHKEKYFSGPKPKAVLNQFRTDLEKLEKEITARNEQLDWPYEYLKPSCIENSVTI
#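 Purified human 12hLO at 150 nM in 25 mM Hepes, 0.01% Triton X-100, pH 7.0, preincubated 15 min at room temperature with compound. Reaction started with 40 uM arachidonic acid, 30 min at room temperature. Hydroperoxide measured by Fe-xylenol orange, 573/405 nm absorbance ratio.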
# DT40 TDP1 CPT = growth inhibition of DT40 Tdp1-/-;hTDP1 cells with camptothecin (screen for TDP1 inhibitors). 420,000 compounds, 12% hits. chicken DT40 Tdp1-/-;hTDP1 cells + 20 nM CPT, ATP luminescence, 48 h. Potency, µM (highest dose often 46.2 µM), for inactives: at the top dose activity change, negative = growth inhibition, usual class: inhibitors; note: potency is the fitted concentration of half-maximal effect; nearly all actives have a fitted effect of over 55% in size
#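 Cell growth measured by CellTiter-Glo luminescence after a minimum 48 h, 37 C compound exposure with 20 nM CPT in Tdp1-knockout DT40 cells stably expressing hTDP1, seeded 400/well; qHTS titration format.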
# IL1B secr inh = inflammasome signaling inhibition, IL-1 beta readout. activity change, % at 57.5 µM. 360,000 compounds, 4.7% hits. THP-1 LPS/ATP IL-1B secretion, AlphaLISA, 16 h; hits give low values. AID 743279; in the data active = activity change below about -50%; inconclusive = mostly about -30% to -49%
#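 Secreted IL-1B measured by AlphaLISA bead assay after 16 h compound exposure of THP-1 cells; compounds (final up to 57.5 uM) added 1 h before LPS (250 ng/mL) and ATP (1.25 mM) stimulation; lower signal means less secretion.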
# HT1080-NT tox = kills 2HG-producing HT-1080-NT fibrosarcoma cells; 360,000 compounds, 1.6% hits; Potency, µM (series often up to 46.1 µM), inactives show top-dose activity, negative = less viability, hits mostly cytotoxic; HT-1080-NT fibrosarcoma viability, CellTiter-Glo ATP luminescence, 48 h;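 note: NT is the 2HG producing partner of a matched IDH1 knockdown line; potency is the fitted concentration of half-maximal effect; 0% = DMSO-treated cells and -100% = media-only wells without cells; nearly all actives have a fitted effect of over 55% in size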
#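 A 48-hour cytotoxicity screen used HT-1080-NT cells plated 2 hours before compound delivery. ATP-based CellTiter-Glo luminescence measured viability, normalized to DMSO and no-cell controls.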
# Starred values were filed as active, the others as inactive; u = inconclusive; x = no result given; [ ] = remark or other dose. Unless noted, calls come from the whole dose curve; as a rule, active = well fitted curve in the direction sought with a large enough effect; inconclusive = small, poorly fitted or top-dose-only effect, or another doubt; inactive = no such curve, though single readings can be large; an effect the other way counts as inactive or inconclusive. Unless noted, % is set by controls: 0 for no effect and ±100 for the full control effect.
SMILES,DT40 TDP1 no CPT,HT1080 IDH1KD tx,ALOX12 inh,DT40 TDP1 CPT,IL1B secr inh,HT1080-NT tox
CCCCOCCCNC(=O)C[C@@H]1C[C@@]2(C(=O)OCC)CCCC=C2N(Cc2cccc3ccccc23)C1=O,13µM*,u,u,18µM*,u,u
CCc1ncc2c(N3CC4CCC(C3)N4CC(F)(F)F)nc3ccccc3n12,x,x,2%[6.33 µM],x,x,x
CCCCn1c(=O)[nH]c(=O)c2c1nc(CSc1nccn1-c1cc(C)cc(C)c1)n2C,x,x,2%,x,x,x
Cc1nn(Cc2ccccc2Cl)c(C)c1NC(=O)c1noc(C(C)C)c1[N+](=O)[O-],0%,-3%,-2%,-7%,4,-6%
OCCC#Cc1ccc(CN2CCN(CCc3ccccc3)C(CCO)C2)cc1 (stereo unspecified),-2%,-4%,2%,4%,7,8%
CCSc1nc2c(c(=O)[nH]c(=O)n2C)n1Cc1ccccc1Cl,x,x,32µM*,x,x,x
CCOc1ccc(NC(=O)CN2CCCC2c2cccs2)cc1S(=O)(=O)N1CCCCC1 (stereo unspecified),15µM*,-3%,-11%,15µM*,-8,1%
CN1c2cc(C(=O)Nc3ccc(Cl)c(C(F)(F)F)c3)ccc2C(=O)N2CCCC21 (stereo unspecified),x,x,-13%,x,x,x
CCCCCCOc1ccc(/C(N)=N/O)cc1,21µM*,-5%,75%,16µM*,0,0%
Cc1cccc(-c2cc(C(=O)N/N=C/c3cccnc3)c3ccccc3n2)c1,u,-22%,236%,u,-20,-11%
CCCCCCCc1c(O)nc(SCCN(C)C)[nH]c1=O,0%,3%,-11%,7%,-51*,16%
CC1=N/C(=C\c2ccc([N+](=O)[O-])cc2)C(=O)N1c1ccc(Br)c(C)c1,5.8µM*,1%,-8%,12µM*,-19,-2%
CCN1C(=O)c2ccccc2Sc2ccc(C(=O)NCCN3CCOCC3)cc21,8%,5%,-13%,12%,8,3%
CC1(c2ccccc2)N(Cc2ccccc2F)C(=O)OC12CCN(C(=O)c1cccc(C#N)c1)CC2 (stereo unspecified),x,x,21%,x,x,x
O=C(NC1CC2CC1C1CCCC21)c1ccccc1C(F)(F)F (stereo unspecified),x,x,-21%,x,x,x
O=C(N/N=C/C(Cl)=C/c1ccccc1)c1ccccn1,u,7%,6%,u,-57*,8%
CCc1ccc(C(=O)N(Cc2ccccn2)C2CC2)s1,x,x,33%,x,x,x
COC(=O)c1cccc(OC(=O)c2ccccc2C)c1,x,x,-2%,x,x,x
COC(=O)c1ccccc1NC(=O)C1CCCN(S(=O)(=O)c2ccccc2)C1 (stereo unspecified),u,u,1%,u,-5,3%
COc1ccc([C@@H]2[C@@H](C(=O)N3CCOCC3)CC(=O)N2C(=O)c2ccccc2)cc1,x,x,8%,x,x,x
COc1ccc(-c2nn(-c3ccccc3)cc2C(=O)N(C)CC(=O)Nc2ccccc2Br)cc1,u,-5%,-4%,23µM*,u,-8%
S=c1nc[nH]c2c1cnn2Cc1ccccc1,3.7µM*,-5%,u,10µM*,35,-1%
O=C(CSc1nc2c([nH]c3ccccc32)c(=O)n1-c1ccccc1F)Nc1ccccc1C(F)(F)F,21µM*,x,0%,16µM*,x,x
O=C(NC1CCCCC1)c1ccc2c(c1)N(Cc1ccc(F)cc1)C(=O)c1ccccc1S2(=O)=O,-13%,x,-10%,-27%,x,x
CC(=O)Nc1ccc(C(=O)OCC(=O)N(c2ccccc2)C2CCS(=O)(=O)C2)cc1 (stereo unspecified),-13%,13%,1%,-3%,-6,11%
